# DT40 TDP1 CPT – qHTS for Inhibitors of human tyrosyl-DNA phosphodiesterase 1 (TDP1): qHTS in cells in presence of CPT; AID 686979, 2013; Potency, µM (top dose mostly 46.2 µM), for inactives: at the top dose activity change, negative = growth inhibition, most hits filed as inhibitors; chicken DT40 Tdp1-/-;hTDP1 cells + 20 nM CPT, ATP luminescence, 48 h; hit rate 12% among 420,000; further: nearly all actives have a fitted effect of over 55% in size
#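 Chicken DT40 Tdp1-/- cells complemented with human TDP1, 400 cells/well, exposed to compounds plus 20 nM camptothecin for at least 48 h at 37 C; viability read as ATP content by CellTiter-Glo luminescence.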
# KB-V1 MDR tox – qHTS assay for MDR1-selective chemotherapeutics: Primary screen using the drug-selected MDR subline cells KB-V1. KB-V1 MDR cells viability, CellTiter-Glo, 72 h. Potency, µM (top dose mostly 46.1 µM), hits mostly cytotoxic. hit rate 3.4% among 400,000; further: nearly all actives have a fitted effect of over 60% in size
#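 Cells of the MDR subline KB-V1 are plated, dosed with compound at multiple concentrations, and incubated 72 h at 37 degrees C; CellTiter-Glo is then added and luminescence read after 10 min.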
# HT1080NT lethal – qHTS for induction of synthetic lethality in tumor cells producing 2HG: qHTS for the HT-1080-NT fibrosarcoma cell line. Potency, µM (doses to about 46.1 µM), for the others: at the top dose activity, negative = less viability, hits mostly cytotoxic. HT-1080-NT fibrosarcoma viability, CellTiter-Glo ATP luminescence, 48 h. hit rate 1.6% among 360,000;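 further: NT is the 2HG producing partner of a matched IDH1 knockdown line; 0% = DMSO-treated cells and -100% = media-only wells without cells; nearly all actives have a fitted effect of over 55% in size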
#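 Read-out is CellTiter-Glo luminescence after 10 minutes at room temperature, following 48 hours' compound treatment of HT-1080-NT cells (750 cells/well, RPMI, 5% FBS, 37 degrees C).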
# DT40 TDP1 no CPT – qHTS for Inhibitors of human tyrosyl-DNA phosphodiesterase 1 (TDP1): qHTS in cells in absence of CPT. AID 686978, 2013. DT40 Tdp1-/- hTDP1 cells, no CPT, ATP luminescence, 48 h. hit rate 15% among 420,000. Potency, µM (highest dose often 46.2 µM), for inactives: top-dose activity change, negative = growth inhibition, hits mostly inhibitors; further: nearly all actives have a fitted effect of over 55% in size
#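 Stably hTDP1-transfected Tdp1-null chicken DT40 cells were treated with library compounds minus camptothecin and grown for at least 48 hr at 37 °C, after which cellular ATP was quantified by luminescence.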
# HT1080 IDH1KD tx – qHTS for induction of synthetic lethality in tumor cells producing 2HG: qHTS for the HT-1080-IDH1KD cell line; hit rate 2% among 360,000; AID 686971, 2013; Potency, µM (highest dose often 46.1 µM), inactives show at the top dose activity, negative = toxicity, usual class: cytotoxic; HT-1080 IDH1 knockdown viability, ATP luminescence, 48 h;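 further: 0% = DMSO wells and -100% = cell-free medium wells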
#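 Knockdown cells (IDH1KD HT-1080) received compounds 2 h after plating at 750 cells/well and were kept 48 h at 37 °C in 5% FBS RPMI. A CellTiter-Glo luminescence read gave % activity for curve fitting.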
# KB-3-1 cytotox – qHTS assay for MDR1-selective chemotherapeutics: Primary screen using the parental adenocarcinoma cell KB-3-1. hit rate 1.4% among 400,000. KB-3-1 viability, CellTiter-Glo ATP luminescence, 72 h. Potency, µM (highest dose often 46.1 µM), most hits filed as cytotoxic; further: nearly all actives have a fitted effect of over 60% in size
#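 Cells are dispensed, compounds pinned in, plates held at 37 °C for 72 h, then CellTiter-Glo is added and luminescence read after 10 minutes. Cell line: parental KB-3-1 in phenol-red-free DMEM, 10% FBS.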
# * hit, by the source's call; i = inactive; ? = inconclusive; . = no result shown; [ ] = remark or other dose. Shown are actives, neighbours in structure and some others; about 19% of the full set was active somewhere. The call rests on the fitted dose curve; in most records, active means well fitted curve in the direction sought with a large enough effect; inconclusive means small, poorly fitted or top-dose-only effect, or another doubt; inactive means no such curve, though single readings can be large; an effect the other way counts as inactive or inconclusive. Unless noted, on the % scale 0 is the no-effect control and ±100 the full control effect; potency means the concentration at half of the fitted maximal effect.
SMILES,DT40 TDP1 CPT,KB-V1 MDR tox,HT1080NT lethal,DT40 TDP1 no CPT,HT1080 IDH1KD tx,KB-3-1 cytotox
CCOCCN(C(=O)c1ccccc1Cl)c1cccc(C)c1C,25.9µM*,?,4.2%,?,-3.6%,i
CC(C)(O)C#Cc1ccc(CN2CCN(Cc3ccsc3)C(CCO)C2)s1 (centres undefined),13.9%,i,0.0%,-27.5%,1.7%,i
O=C(CN1CCN(c2ccc(F)cc2)CC1)Nc1ccccc1[N+](=O)[O-],-21.0%,i,0.1%,?,8.6%,i
CCOC(=O)c1ccccc1NC(=O)CSc1ccc(-c2sc(-c3ccccc3)nc2C)nn1,?,i,.,18.4µM*,.,i
CCc1ccc(OCC(=O)NC(NC(=S)Nc2ccc(Cl)cc2)C(Cl)(Cl)Cl)cc1 (centres undefined),14.6µM*,3.66µM*,?,13µM*,?,8.2µM*
Cc1cc(C)cc(-n2c(C)nc3cc(C(=O)NCc4ccc(F)cc4)ccc32)c1,?,i,.,14.6µM*,.,i
CN(C)C(=O)CCSc1nnc(-c2ccncc2)o1,2.1%,i,4.9%,1.2%,6.5%,i
COc1ccc(-c2nc3ccccc3s2)cc1NC(=O)COc1cccc(C)c1,?,.,.,16.4µM*,.,.
Cc1cc(NC2CCCCC2)nc(NCc2ccccc2)n1,4.61µM*,i,?,4.61µM*,?,?
COc1ccc(CNc2ccc(Cl)cc2)cc1Cn1ccnc1,?,i,-14.8%,16.4µM*,-21.8%,i
O=C(NC1CCCCC1)C1CC(=O)N(c2ccccc2)C1 (centres undefined),-11.5%,i,29.5%,-29.0%,20.6%,?
Cc1nnc2c(N(C)S(=O)(=O)c3ccccc3)nc3ccccc3n12,-10.3%,i,15.4%,0.1%,12.9%,?
C[C@@]12C(=O)N(c3ccc(Br)cc3)C(=O)N1[C@@H]1c3ccccc3OC[C@@H]1[C@H]2c1ccccc1,?,i,2.4%,18.4µM*,5.5%,i
O=C(CCc1ccccc1)Nc1nnc(-c2ccc3c(c2)CCCC3)o1,18.4µM*,i,-21.6%,?,-28.2%,?
CCn1c(=O)c2cc(C(=O)N(C)c3ccc(OC)cc3OC)sc2c2ccccc21,?,?,-6.0%,13µM*,?,i
O=C(NC(Sc1ccc(Cl)cc1)C(=O)O)c1ccccc1 (centres undefined),20.6µM*,i,-3.5%,?,-14.8%,i
C[C@@]12CCC3[C@@](CCC4[C@@]3(C)CCC[C@@]4(C)C(=O)N3CCOCC3)(CC1=O)C2 (some centres undefined),-12.3%,i,0.0%,?,-19.9%,i
COc1cc2sc(-c3ccc(S(C)(=O)=O)cc3)c(C(=O)NCc3ccc(C)o3)c2cc1OC,?,?,-13.9%,13µM*,-5.1%,i
CCOc1ccc(-c2cccc(NS(=O)(=O)c3c(C)cc(C)cc3C)c2)nn1,?,?,.,23.1µM*,.,i
COc1ccc(NC(=O)Nc2c[nH]c(=O)[nH]c2=O)c(OC)c1,-17.4%,i,.,0.9%,.,i
CCOC(=O)c1cc(CC)sc1NC(=O)CC1Sc2ccc(C(F)(F)F)cc2NC1=O (centres undefined),?,i,17.8%,?,12.5%,i
COC(=O)c1cccc(NC(=O)c2ccccc2)c1,-5.6%,i,7.5%,-12.7%,5.2%,i
O=C(CC1C[C@H](C(=O)N2CCOCC2)[C@@]2(CCC3CCCC3)c3[nH]c4ccccc4c3CCN2C1=O)NCC12CC3CC(CC(C3)C1)C2 (some centres undefined),16.4µM*,i,6.1%,16.4µM*,7.6%,i
O=C(c1ccco1)N1N=C(c2cccs2)CC1c1ccccc1O (centres undefined),18.4µM*,.,-1.8%,20.6µM*,?,.
CCOc1ccccc1C(=O)Nc1nn[nH]n1,8.7%,i,9.6%,-16.8%,3.1%,i
SMILES,DT40 TDP1 CPT,KB-V1 MDR tox,HT1080NT lethal,DT40 TDP1 no CPT,HT1080 IDH1KD tx,KB-3-1 cytotox
CC12CCC(C(=O)Nc3ccccc3Cl)(C(Br)C1=O)C2(C)C (centres undefined),-1.5%,13µM*,6.3%,-20.9%,20.1%,i
C/C(=N\Nc1cc(C)nc(NCc2ccccc2)n1)c1ccc([N+](=O)[O-])cc1,13µM*,i,2.1%,9.2µM*,-1.6%,i
Cc1cccc(N2CCN(Cc3ccoc3)CC2)c1C,?,i,8.0%,?,?,i
O=C(Nc1cccc(Oc2ccccc2)c1)C1Cc2c(-c3cccc(F)c3)ccnc2O1 (centres undefined),?,i,-2.6%,?,-17.0%,i
COCCCNC(=S)NC1CC2CCCC(C1)N2Cc1ccco1 (centres undefined),-12.8%,i,-0.1%,-10.7%,?,i
NC(=Nc1c([N+](=O)[O-])cnc2ccccc12)N1CCOCC1,-20.2%,i,7.2%,-8.9%,6.3%,i
CCOc1ccc(S(=O)(=O)NN)cc1,-12.1%,i,19.5%,-11.3%,17.7%,i
COc1cc(OC)cc(-c2nnc(SCC(=O)N3CCCc4ccccc43)o2)c1,?,i,-4.2%,20.6µM*,-2.4%,i
Cc1nn2c(NCc3ccccn3)cc(C(C)C)nc2c1-c1ccccc1,16.4µM*,?,-26.7%,?,?,i
CC(NC(=O)CN1CCN(CC(=O)Nc2ccccc2Cl)CC1)c1ccc(Br)cc1 (centres undefined),?,i,-8.4%,?,-2.8%,i
CC(=O)N1CCN(C(=O)C(Cc2ccccc2)NC(=O)c2ccccc2)CC1 (centres undefined),-4.0%,i,17.2%,-7.9%,4.8%,i
O=C(Nc1ccc(Br)cc1Cl)c1ccc2c(=O)n3c(nc2c1)CCC3,20.6µM*,i,-5.9%,18.4µM*,?,i
Cc1noc(C)c1CCC(=O)NC1CCCN(Cc2ccc(Cl)cc2)C1 (centres undefined),-19.8%,i,-14.2%,-2.6%,-2.4%,i

# Screening results as filed in PubChem.
